Viability (% of control), Potency and outcome data for 23 compounds are collected here from PubChem BioAssay (NCATS).

Records with an inconclusive call do not appear. Activity calls are given as the source filed them. Unless noted, calls come from the whole dose curve; as a rule, active = well fitted curve in the direction sought with a large enough effect; inconclusive = small, poorly fitted or top-dose-only effect, or another doubt; inactive = no such curve, though single readings can be large; an effect the other way counts as inactive or inconclusive.

Assay [1] is described as follows: High-throughput drug toxicity screening in the BPDCN cell line Cal-1 (AID 1224825; call rule not given here). Particulars: Cal-1 BPDCN cell viability, qHTS; at 45.8 µM (top of the series). The method in brief:
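CellTiter-Glo luminescence after 48 h compound exposure; percent activity scaled with DMSO as 100% and bortezomib (9.2 uM final) as 0%. Cal-1 cells seeded at 500/well in RPMI, 10% FBS, no phenol red.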
(In general: qHTS replaces the single test concentration by a dilution series.)

A short description of assay [2]: qHTS assay for measurement of the activity of small molecule inhibitors on Zika virus induced Caspase-3 activity in human iPSC derived neural progenitor cells (hNPCs) (AID 1224857). Note: % of control where 0% means no effect; nearly all actives have a fitted effect of over 65% in size. The method in brief:
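Quantitative HTS format: human iPSC neural progenitors, 1 h compound pretreatment, ZIKV 2 FFU/cell for 6 h at 37 C. Percent inhibition derived from luminescent caspase-3/7 signal between uninfected and infected controls.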

The nature of assay [3]: qHTS assay for measurement of the activity of small molecule inhibitors on Zika virus induced Caspase-3 activity in human astrocytoma cells (AID 1224859).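 Note: plate controls were ZIKV-infected untreated cells for no effect and uninfected cells for full effect.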 The method in brief:
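Readout is luminescence from Caspase-Glo 3/7 added after a 6 h ZIKV infection (2 FFU/cell) of compound-pretreated (1 h) SNB-19 cells; data expressed as % inhibition versus uninfected and infected wells.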

The nature of assay [4]: qHTS Screen of the MIPE 4.0 Collection Against Ewings Sarcoma (RDES) (AID 1259252). Note: nearly all actives have a fitted effect of over 35% in size. Note: potency is the fitted concentration of half-maximal effect. The method in brief: (§1)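 Log-phase cells in RPMI with 5% FBS attached for 4 h, then received compounds as a titration for 48 h at 37C, 5% CO2. Viability was read by CellTiter-Glo luminescence and normalized to DMSO and no-cell wells.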
The nature of assay [5]: qHTS Screen of the MIPE 4.0 Collection Against Ewings Sarcoma (TC71) (AID 1259253). Note: nearly all actives have a fitted effect of over 40% in size. Note: potency is the fitted concentration of half-maximal effect. The method in brief:
as §1

The nature of assay [6]: qHTS Screen of the MIPE 4.0 Collection Against Ewings Sarcoma (EW8) (AID 1259255).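 For Viability: 100% = DMSO-treated cells and 0% = medium-only wells without cells.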 Note: nearly all actives have a fitted effect of over 35% in size. Note: potency is the fitted concentration of half-maximal effect. The method in brief: as §1
Assay [7] is described as follows: qHTS Screen of the MIPE 4.0 Collection Against Ewings Sarcoma (TC32) (AID 1259256). Note: nearly all actives have a fitted effect of over 45% in size. Note: potency is the fitted concentration of half-maximal effect. The method in brief:
as §1

The nature of assay [8]: qHTS assay to identify small molecule inhibitors of chordoma cells - UCH-1 (AID 1259355). Note: % is set by controls: 0 for no effect and ±100 for the full control effect; nearly all actives have a fitted effect of over 55% in size. The method in brief: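 Screening used approved and investigational drugs in 15-point titration against 800 seeded cells per well. A fixed combination of auranofin with camptothecin, doxorubicin, rubitecan and topotecan followed compound addition, and growth was scored by CellTiter-Glo after 48hr.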

Assay [9] can be described thus: qHTS assay to identify small molecule inhibitors of chordoma cells - UCH-2 (AID 1259356). Note: % is set by controls: 0 for no effect and ±100 for the full control effect.
Assay [10] is described as follows: Identifying Small Molecule Inhibitors of Pancreatic Cancer Stem Cells (A2780, Spheroid) (AID 1259357).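 Note: spheroids pre-formed over 14 days in stem cell medium on hydrogel; compound exposure lasted 48 h before the ATP luminescence read; 100% = DMSO treated cells and 0% = wells without cells.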 Particulars: Potency: A2780 spheroid viability. An excerpt:
Progenitor-like cancer cells, often referred to as cancer stem cells (CSC), are believed to be the drivers of therapeutic resistance and rapid recurrence. CSCs are postulated to reside in specific niches characterized by low oxygen tension, limited nutrient supply, and high redox load. Selectively targeting CSC, alone or in combination with cytotoxic agents, as a means to produce durable remissions is an appealing concept. Modeling these cells in in vitro setting is an important step in finding new therapies and/or targets. Multiple reports highlight that forcing cells in culture into 3-dimensionaly architectures (spheroids) re-establishes key progenitor-like transcriptional signatures. Pancreatic cancer is among the diseases with the most dismal outlook which is driven, largely, by recurance following front-line therapies. […] In hopes of deriving new insight into the targeting of these pancreatic CSCs we examined three established pancreatic cancer cell lines in cytotoxicity assays versus a collection of approved and investigational drugs. Importantly, we screened these lines as traditional monolayer (2D) and spheroid (3D) formats to gain an appreciation of agents with differential activity.
Multicellular tumor spheroids from Panc1, MiaPaCa-2, and the primary low-passage tissue culture line SB.06 were seeded in stem cell media (SCM) in nonadherent 6-well plates coated with hydrogel (Corning Life Sciences, Chelmsford, Mass) and pancreatic spheres generated for 14 days before screening. Cells were seeded into 1536-well solid-bottom white tissue culture treated Greiner Bio One Plates (789173-F) using a MultiDrop Combi (Thermofisher Scientific) dispenser and a small sterile cassette. One column was media alone to be used as a :"no cells" control. The plates were then covered with sterilized stainless steel gasketed lids from Kalypsys. After allowing cells to attach for 4 hours, 23 nL of test compound or control (negative control DMSO and positive control 9.2 uM Bortezomib-final) were added from a 1536-well polypropylene compound source plate to each well using a 1536 head pin tool from Kalypsys. Cells were then incubated for 48 hours at 37C, 95% relative humidity and 5% CO2. After 48 hours, plates were removed from the incubator and 3 uL of CellTiter-Glo (Promega) was added using an Aurora Flying Reagent Dispenser Bioraptor. Plates were incubated at room temperature for 10 minutes prior to reading the luminescence on the Viewlux (PerkinElmer). The relative luciferase units are used to calculate the percent activity using the activity of DMSO in the cells and no cells columns for normalization of no inhibition and full inhibition respectively.

On to `C#CCN(C)[C@H](C)Cc1ccccc1`, for which the viability (% of control) in assay [1] turned out to be 105%. Moreover, the Potency result in assay [2], in assay [4], in [5], in assay [6], in [7] and in assay [8] was “inactive” each time. Further, the Potency result in assay [9] is “inactive”. Further, the result in assay [3] was inactive.

As for `C[C@@H]1[C@@H](C(=O)C[C@H]2O[C@@H]3O[C@]4(C)CC[C@@H]5[C@H](C)CC[C@@H]([C@H]2C)[C@@]35OO4)O[C@@H]2O[C@]3(C)CC[C@H]4[C@H](C)CC[C@@H]1[C@@]24OO3`, in assay [1], the viability (% of control) is 7.82%. Moreover, the Potency result in [2] is “inactive”. The compound was called inactive in assay [3]. In addition, the Potency is 3.72 µM (active) in assay [4], 4.69 µM (active) in [5], 0.743 µM (active) in assay [6] and 20.9 µM (active) in assay [7].

As for `CC(O)(CS(=O)(=O)c1ccc(F)cc1)C(=O)Nc1ccc(C#N)c(C(F)(F)F)c1` (centres undefined), the viability (% of control) in assay [1] stood at 3.75%. Further, in assay [2], the Potency entry was “inactive”. Also, the compound was classed as inactive in [3]. In addition, the Potency is 0.59 µM (active) in [4], 2.35 µM (active) in [5], 3.72 µM (active) in assay [6] and 2.64 µM (active) in [7].

With `COc1ccc2c(c1OC)CN1CCc3cc4c(cc3C1C2)OCO4` (centres undefined), the viability (% of control) in [1] was found to be 62.2%. Moreover, the Potency entry in assay [2], in assay [7], in assay [8] and in assay [9] was “inactive” throughout. Besides, the outcome in assay [3] was inactive. For the same compound, the Potency in [4] was 14.8 µM (active).

For the compound `CC(C)CC(N(C)C)C1(c2ccc(Cl)cc2)CCC1` (centres undefined), the viability (% of control) in assay [1] is 105%. The Potency result in assay [2], in assay [8] and in [9] was “inactive” each time. Besides, the call in assay [3] was inactive. Further, the Potency in assay [6] was 18.7 µM (active).

On to `CN(C)CCN(C)CCc1ccc(Cl)c(Cl)c1`, for which the viability (% of control) in assay [1] is 92.7%. Also, the Potency entry in assay [2], in [4], in assay [5], in assay [6], in [7] and in assay [10] was “inactive” throughout. Besides, in assay [3], the call was inactive.

As for `NCC1(CC(=O)O)CCCCC1`, the viability (% of control) in assay [1] came to 104%. Also, the Potency entry in [2], in assay [8] and in [9] was “inactive” each time. Moreover, in [3], the compound was classed as inactive.

Regarding `C=C(C)[C@H]1Cc2c(ccc3c2O[C@@H]2COc4cc(OC)c(OC)cc4[C@@H]2C3=O)O1`, in assay [1], the viability (% of control) stood at 11.5%. Also, the Potency entry in [2] and in [9] was “inactive” in each case. Moreover, the compound was classed as inactive in [3]. For the same compound, the Potency in assay [4] was 2.09 µM (active); in assay [5], 4.69 µM (active); in assay [6] it was 2.96 µM (active); in assay [7], 0.743 µM (active).

For the compound `Cc1sc2c(c1C)C(c1ccc(Cl)cc1)=N[C@@H](CC(=O)OC(C)(C)C)c1nnc(C)n1-2`, in assay [1], the viability (% of control) was determined as 2.41%. Also, the Potency entry in assay [2] was “inactive”. Further, in assay [3], the result was inactive. Besides, the Potency in assay [4] was 1.48 µM (active); in assay [5] it was 1.48 µM (active); in assay [6], 16.6 µM (active); in assay [7], 1.32 µM (active).

In the case of `N[C@@H](Cc1ccc(N(CCCl)CCCl)cc1)C(=O)O`, in [1], the viability (% of control) is 4.8%. Also, the Potency result in assay [2] and in assay [7] was “inactive” each time. For the same compound, the compound was classed as inactive in assay [3]. Moreover, the Potency was 5.26 µM (active) in [4], 9.35 µM (active) in assay [5] and 3.32 µM (active) in assay [6].

As for `O=c1[nH]c2ccccc2n1CCCN1CCC(n2c(=O)[nH]c3cc(Cl)ccc32)CC1`, in assay [1], the viability (% of control) was 61.6%. In addition, the Potency entry in assay [2], in [4], in assay [5], in assay [7], in [8] and in assay [9] was “inactive” each time. The compound was classed as inactive in assay [3].

As to `CNC(=O)c1ccc(N2C(=S)N(c3ccc(C#N)c(C(F)(F)F)c3)C(=O)C23CCC3)cc1F`, in assay [1], the viability (% of control) was 7.78%. The Potency result in [2] is “inactive”. In addition, the outcome in assay [3] was inactive. Further, the results for the Potency in assay [4] and in assay [7] were 20.9 µM (active) and 23.5 µM (active), respectively.

As for `CCn1cc(C(=O)O)c(=O)c2ccc(C)nc21`, in assay [2], the Potency entry was “inactive”.

For `O=P1(NCCCl)OCCCN1CCCl` (centres undefined), the viability (% of control) in assay [1] is 20.1%. For the same compound, the Potency entry in assay [2], in [7], in assay [8] and in [9] was “inactive” in each case. In assay [3], the compound was called inactive. Further, the Potency in assay [6] is 20.9 µM (active).

In the case of `CCCC(C)(COC(N)=O)COC(=O)NC(C)C` (centres undefined), the viability (% of control) in assay [1] stood at 110%. Further, the Potency result in assay [2], in assay [4], in assay [5], in assay [6], in assay [7] and in assay [8] was “inactive” in each case. Also, the Potency result in assay [9] was “inactive”. Besides, the result in assay [3] was inactive.

For the compound `COC[C@@H](NC(C)=O)C(=O)NCc1ccccc1`, the viability (% of control) in assay [1] was determined as 115%. Moreover, the Potency entry in assay [2], in [4], in [5], in assay [6] and in [7] was “inactive” in each case. In assay [3], the result was inactive.

Regarding `CNC(=O)N1N=C(c2ccc(N)cc2)c2cc3c(cc2CC1C)OCO3` (centres undefined), the viability (% of control) in assay [1] amounted to 9.51%. For the same compound, the Potency entry in assay [2] and in assay [10] was “inactive” throughout. The result in [3] was inactive. Also, the values for the Potency in [4] and in assay [7] were 9.35 µM (active) and 11.8 µM (active), respectively.

`CN(C)CCc1ccc(O)cc1`: the viability (% of control) in assay [1] is 108%. Also, the Potency result in assay [2], in [4], in assay [6], in assay [7], in assay [8] and in assay [9] was “inactive” each time. For the same compound, in assay [3], the call was inactive.

In the case of `CNCC(O)c1ccc(O)cc1` (centres undefined), in assay [1], the viability (% of control) turned out to be 114%. In addition, the Potency entry in assay [2], in assay [4], in assay [5], in assay [6], in assay [7] and in [8] was “inactive” in each case. In addition, in [9], the Potency result was “inactive”. In addition, the compound was called inactive in assay [3].

Regarding `O=C1CC[C@@]2(O)[C@H]3Cc4ccc(O)c5c4[C@@]2(CCN3CC2CC2)[C@H]1O5`, the viability (% of control) in [1] turned out to be 62%. Besides, the Potency result in [2], in [4], in [5], in assay [6], in assay [7] and in assay [8] was “inactive” in each case. Besides, the Potency result in assay [9] was “inactive”. Moreover, the compound was called inactive in assay [3].

As to `O=C(O)C(=O)c1cn(Cc2ccccc2)c2ccc(-c3ccc(OC(F)(F)F)cc3)cc12`, in [1], the viability (% of control) is 118%. The Potency entry in assay [2], in assay [4], in assay [6] and in [7] was “inactive” in each case. Besides, the call in assay [3] was inactive.

Regarding `CN(C)[C@@H]1C(=O)C(C(N)=O)=C(O)[C@@]2(O)C(=O)C3=C(O)c4c(O)cccc4[C@@](C)(O)[C@H]3C[C@@H]12`, in [1], the viability (% of control) is 83.2%. Further, the Potency result in assay [2], in [8] and in [9] was “inactive” throughout. The outcome in assay [3] was inactive. Further, the values for the Potency in [5], in assay [6] and in [7] were 3.72 µM (active), 11.8 µM (active) and 6.62 µM (active), respectively.

On to `COc1ccc(C(=O)c2c(C)n(CCN3CCOCC3)c3ccccc23)cc1`, for which the viability (% of control) in assay [1] amounted to 101%. The Potency result in [2], in [4], in assay [5], in assay [6], in assay [7] and in assay [8] was “inactive” throughout. Moreover, the Potency entry in [9] and in assay [10] was “inactive” each time. Besides, the result in assay [3] was inactive.
